We go through 40 compounds from PubChem BioAssay (NCATS).

Where “and” joins values, the source holds several entries; their conditions need not be identical. Equal entries are not always repeated. Records with an inconclusive call do not appear. Where a call stands in place of a potency, no number is given. Calls of active or inactive are those of the source. Calls come from the whole dose curve; as a rule, active = well fitted cell-killing curve with a large enough effect; inconclusive = small, poorly fitted or top-dose-only effect; inactive = no such curve, though single readings can be large or run the other way.
Potency is the fitted concentration of half-maximal effect.

The nature of this assay: qHTS of pediatric cancer cell lines to identify multiple opportunities for drug repurposing: Primary screen for LAN-5 cells (AID 1347100). The following applies: LAN-5 neuroblastoma viability, CellTiter-Glo luminescence, 48 h; series mostly up to 46 µM; activity change, negative = cytotoxic: at the top concentration. An excerpt:
Drug repurposing or repositioning has been offered as a strategy for drug development in oncology programs. This approach has special potential for childhood cancers and other rare or orphan diseases, where the expected return on new drug development has been a disincentive to pharmaceuticals.
In this project we exploit the poly-pharmacology of drugs to discover new indications via phenotypic screening of a panel of 19 well-characterized cell lines derived from solid tumors seen in children and adolescents. The goal is to identify approved drugs with previously unrecognized anticancer properties that has the potential to reveal new mechanisms and biological processes involved in carcinogenesis or drug resistance. We employed a titration-based paradigm (quantitative high-throughput screening or qHTS), where all compounds were tested at multiple concentrations for their effect on cell viability. Concentration-response curves (CRCs) were derived directly from the primary screen, and both potency and efficacy values were used to identify compounds with robust bioactivity profiles. We screened the NIH Chemical Genomics Center (NCGC) Pharmaceutical Collection (NPC) and Mechanism Interrogation Plate (MIPE) small molecule collections of approved and investigational compounds against these cell lines; and measured metabolically active cells after 48 hours of compound treatment as a proxy for cell viability.
Assay Submitter: Nathalia J. Martinez, National Center for Advancing Translational Sciences, National Institutes of Health, Rockville, MD, USA; email: natalia.martinez@nih.gov
[1] Shen, M et al. Quantitative high-throughput phenotypic screening of pediatric cancer cell lines identifies multiple opportunities for drug repurposing. Oncotarget 2017 Dec 19;9(4):4758-4772. PMID 29435139.
The cells were obtained from University of North Carolina (UNC), Pediatric Preclinical Testing Program (PPT), and Coriell Institute (CI).
qHTS cell viability assay:
Cells were assayed in growth media at a density of 500-1,000 cells/well. Five microliters of cells were dispensed into 1,536-well, white, solid-bottom, TC-treated plates (Greiner Bio One) using a multidrop dispenser and incubated at 37 degrees C, 5% CO2, under a humidified atmosphere for 5 hours. Twenty-three nanoliters of compounds and controls (neutral control DMSO or positive control bortezomib at final concentration of 2.3 µM) were subsequently transferred by Kalypsys pintool. For primary screens, the MIPE collection was tested at 11-point dilutions (final concentrations range from 0.78 nM to 46 µM) and the NPC collection at 8-point dilutions (final concentrations range from 0.59 nM to 46 µM). Compounds tested in follow-up screens were assayed at 11-point dilutions. Cells were incubated for 48 hours, followed by addition of 3 µL of CellTiter-Glo (Promega). After a 15 min incubation at room temperature, samples were analyzed for luminescence intensity using a ViewLux High-throughput CCD imager equipped with clear filters.
With `Fc1ccc([C@@H]2CCNC[C@H]2COc2ccc3c(c2)OCO3)cc1`, the Potency entry is “inactive”.
On the same count and under the same terms, the same measure for `COc1ccc2[nH]cc(CCNC(C)=O)c2c1`: “inactive”; for `CN(C)CCC=C1c2ccccc2C=Cc2ccccc21`: “inactive”.
As to `CC1COc2c(N3CCN(C)CC3)c(F)cc3c(=O)c(C(=O)O)cn1c23` (stereo not given), the “activity change, negative = cytotoxic” value was 6.53% (inactive).
In the case of `Cn1c(=O)c2c(ncn2C)n(C)c1=O`, the Potency entry is “inactive”.
For the compound `CC(COc1ccccc1)N(CCCl)Cc1ccccc1` (stereo not given), the “activity change, negative = cytotoxic” value was -3.33% (inactive).
As for `NS(=O)(=O)c1cc2c(cc1Cl)NCNS2(=O)=O`, the Potency entry is “inactive”.
With `Cc1cc(C(C)(C)C)c(O)c(C)c1CC1=NCCN1`, the Potency result is “inactive”.
Same read-out and setting: the result for `Nc1nnc(-c2cccc(Cl)c2Cl)c(N)n1` reads “inactive”; that for `Cc1cnc(C(=O)NCCc2ccc(S(=O)(=O)NC(=O)NC3CCCCC3)cc2)cn1`, “inactive”; that for `CC1(CN2CCC(n3c(=O)[nH]c4ccccc43)CC2)OCc2ccccc2-n2cccc21` (stereo not given), “inactive”.
Turning to `CN(CCOc1ccc(NS(C)(=O)=O)cc1)CCc1ccc(NS(C)(=O)=O)cc1`, the Potency result was “inactive”.
The same measure, in the same setting: the result for `O=C(Nc1ccc([N+](=O)[O-])cc1Cl)c1cc(Cl)ccc1O` reads 1.3 µM (active) and 935 nM (active); that for `CN(C)C(=N)N=C(N)N`, “inactive”.
As for `Cc1ccc(C(=O)Nc2ccc(S(=O)(=O)O)c3cc(S(=O)(=O)O)cc(S(=O)(=O)O)c23)cc1NC(=O)c1cccc(NC(=O)Nc2cccc(C(=O)Nc3cc(C(=O)Nc4ccc(S(=O)(=O)O)c5cc(S(=O)(=O)O)cc(S(=O)(=O)O)c45)ccc3C)c2)c1`, the “activity change, negative = cytotoxic” value is 19.9% (inactive).
For `CC(C)NCC(O)COc1ccc(CCOCC2CC2)cc1` (stereo not given), the Potency result is “inactive”.
Same read-out and setting: the result for `CC(=O)OCC(CCn1cnc2cnc(N)nc21)COC(C)=O` reads “inactive”; that for `COC(=O)Nc1nc2ccc(C(=O)c3cccs3)cc2[nH]1`, 3.3 nM (active) and 119 nM (active).
Take `CC1(C)O[C@H]2CC(=O)OC[C@]23[C@H]2CC[C@@]4(C)[C@H](c5ccoc5)OC(=O)[C@H]5O[C@]54[C@]2(C)C(=O)C[C@@H]13`: the Potency entry is “inactive”.
The same measure, in the same setting: the result for `Cc1cc(C(C)(C)C)cc(C)c1CC1=NCCN1` reads “inactive”; that for `CCC1(C)CC(=O)NC1=O` (stereo not given), “inactive”.
Same read-out and setting: the result for `CCCCc1oc2ccccc2c1C(=O)c1cc(I)c(OCCN(CC)CC)c(I)c1` reads 1.48 µM (active); that for `NC12CC3CC(CC(C3)C1)C2`, “inactive”.
With `CN1CCN(C2=Nc3cc(Cl)ccc3Nc3ccccc32)CC1`, the “activity change, negative = cytotoxic” value was -23.3% (inactive).
Take `CC(C)C(=O)Nc1ccc([N+](=O)[O-])c(C(F)(F)F)c1`: the “activity change, negative = cytotoxic” value was -20.9% (inactive).
The same measure, in the same setting: the same measure for `N[C@@H](Cc1c[nH]c2ccc(O)cc12)C(=O)O`: -28.6% (inactive).
For the compound `O=C(c1ccc(OCCN2CCCCC2)cc1)c1c(-c2ccc(O)cc2)sc2cc(O)ccc12`, the Potency is 15 µM (active).
Same read-out and setting: the same measure for `COc1ccc(C2CNC(=O)C2)cc1OC1CCCC1` (stereo not given): “inactive”.
On the same count and under the same terms, the result for `Nc1ccn([C@H]2CC[C@@H](CO)O2)c(=O)n1` reads “inactive”.
Take `CCOC(=O)C(C)(C)Oc1ccc(Cl)cc1`: the “activity change, negative = cytotoxic” value is 5.2% (inactive).
Consider `Cc1ccccc1N1C(=O)c2cc(S(N)(=O)=O)c(Cl)cc2NC1C` (stereo not given), for which the Potency entry is “inactive”.
In the case of `CCOC(=O)c1ncn2c1CN(C)C(=O)c1cc(F)ccc1-2`, the “activity change, negative = cytotoxic” value is 0.509% (inactive).
As for `CC(C(=O)O)c1cccc(C(=O)c2ccccc2)c1` (stereo not given), the Potency entry was “inactive”.
Consider `NC(=O)NO`, for which the “activity change, negative = cytotoxic” value was 21.1% (inactive).
On to `CN(Cc1cnc2nc(N)nc(N)c2n1)c1ccc(C(=O)N[C@@H](CCC(=O)O)C(=O)O)cc1`, for which the Potency was 0.0526 µM (active).
On to `Nc1nc2c(ncn2COC(CO)CO)c(=O)[nH]1`, for which the “activity change, negative = cytotoxic” value was 10.8% (inactive).
Still for that read-out and setting: the result for `CN1CCC(=C2c3ccccc3CC(=O)c3sccc32)CC1` reads -7.41% (inactive).
Turning to `CNCCCC12CCC(c3ccccc31)c1ccccc12`, the “activity change, negative = cytotoxic” value was -7.19% (inactive).
For `COc1ccccc1OCC(O)CN1CCN(CC(=O)Nc2c(C)cccc2C)CC1` (stereo not given), the Potency result was “inactive”.
For the compound `Clc1ccc2c(c1)C(N1CCNCC1)=Nc1ccccc1O2`, the Potency entry was “inactive”.
